Bioassay records: PubChem BioAssay, National Center for Advancing Translational Sciences (NCATS)
This is a sample that favours compounds with a hit; in the whole collection about 19% have one here.
Pf growth 48h = P. falciparum growth inhibition at 48 hours (one generation); Potency, µM (titrated, usually from 28.7 µM), actives largely listed as inhibitors; AID 504832; 5.9% of 310,000 active; P. falciparum luciferase growth in erythrocytes, 48 h
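Luciferase-expressing P. falciparum in infected erythrocytes (2% hematocrit, 0.1% parasitemia final) in RPMI 1640/0.5% Albumax were exposed to compound for 48 hours at 37 C, 5% CO2; growth read as luminescence.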
Pf growth 96h = inhibits malaria parasite growth, 96 h | P. falciparum luciferase reporter growth, 96 h | Potency, µM (series often up to 28.7 µM), actives largely listed as inhibitors | 6.9% of 320,000 active
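Two-generation exposure (96 h) targets delayed-death phenotype. Reporter parasites carrying integrated firefly luciferase, in red cells at 2% hematocrit and 0.05% parasitemia final, kept at 37 C, 5% CO2; luminescence loss indicates inhibition.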
CHX counter = counter-screen hit for Shiga toxin inhibitors, cycloheximide; cell reporter, cycloheximide protein synthesis inhibition counterscreen; max response, %; 12% of 300,000 active; AID 2314; in the data active = max response mostly above about 13%, no sharp cut-off; inactive = mostly below about 14%; also: read at 38.3 µM for the half of the compounds with a filed dose
AMA1 RON2 block = inhibitors of Plasmodium falciparum AMA1-RON2 interaction; AlphaScreen AMA1-biotinylated RON2 peptide binding; Potency, µM (titrated, usually from 58.2 µM), most hits filed as inhibitors; 0.2% of 360,000 active; AID 720542; also: nearly all actives have a fitted effect of over 45% in size
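AMA1 (3D7) with his tag at 25 nM final met compounds first, then biotinylated RON2 peptide at 25 nM; detection used donor plus acceptor beads, 10 µg/mL apiece, read by AlphaScreen after 30 min at room temperature.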
SARS PLpro yeast = SARS-CoV PLP inhibition in yeast; S. cerevisiae expressing SARS-CoV PLpro, growth rescue; Potency, µM (series often up to 32.9 µM), actives largely listed as activators; 0.19% of 330,000 active; calls by dose curve; also: nearly all actives have a fitted effect of over 55% in size
Shiga toxin inh = Shiga toxin inhibition; Vero cells, Shiga toxin protein synthesis inhibition reporter; inhibition, % at 38.7 µM; 9.2% of 290,000 active; in the data active = inhibition mostly above about 28%, no sharp cut-off; inactive = mostly below about 43%
Numbers stand for hits; – = inactive; ? = inconclusive; · = no result shown; [ ] = remark or other dose. Unless noted, calls follow the shape of the dose curve; as a rule, active = well fitted curve in the direction sought with a large enough effect; inconclusive = small, poorly fitted or top-dose-only effect, or another doubt; inactive = no such curve, though single readings can be large; an effect the other way counts as inactive or inconclusive.

SMILES	Pf growth 48h	Pf growth 96h	CHX counter	AMA1 RON2 block	SARS PLpro yeast	Shiga toxin inh
Cc1ccc(/C=N/NC(=O)CNC(=O)c2cccc([N+](=O)[O-])c2C)o1	–	–	–	–	–	–
Cc1c2cnn(CC(=O)N3CCC4(CC3)OCCO4)c(=O)c2c(C)n1Cc1ccccc1	–	–	–	–	–	–
CC(C)(C)C1CCSC2=NCCC[C@]2(c2ccccc2)C1 (stereo partly drawn)	·	·	·	–	·	·
CCOc1ccc(C(C)(C)C)cc1S(=O)(=O)N1CC(C)OC(C)C1 (stereo not drawn)	11.7µM	·	–	–	–	–
CC(C)c1nc2cc(C(=O)N(C)Cc3ccc(F)cc3)ccc2o1	–	?	43	–	–	80
O=C1Nc2ccccc2C(=O)N2C[C@@H](O)C[C@H]12	–	–	–	–	–	–
COc1cc2c(cc1OC)C(O)C(O)(CO)C(C(=O)O)C2c1cc(OC)c(OC)c(OC)c1 (stereo not drawn)	·	·	·	–	·	·
COc1cc(OC)c(OC)cc1CNCc1ccco1	–	–	–	?	–	–
O=[N+]([O-])c1ccc(N2CCN(S(=O)(=O)c3ccccc3)CC2)cc1	–	–	–	–	–	–
O=C(COC(=O)/C=C/c1ccccc1[N+](=O)[O-])NCC(F)(F)F	–	–	–	–	–	–
O=C(O)c1ccccc1N=Nc1ccc(O)cc1	·	·	·	–	·	·
COc1cc2c(c(Br)c1N)-c1cc(Br)c(N)cc1C2=O	·	·	·	–	·	·
N#CCn1c(CN2CCCC2)nc2ccccc2c1=O	–	–	–	–	–	–
CCCc1nc2ccc(C)cn2c1Cc1ccc(C)cc1	·	·	·	–	·	·
COc1cc(OC)cc(-c2noc(-c3csc([C@@H]4O[C@H](CO)[C@H](O)[C@H](O)[C@H]4O)n3)n2)c1	·	·	·	–	·	·
Cc1ccc(SCC(=O)OCC(=O)N(C)CC(=O)Nc2ccccc2Cl)cc1	–	–	·	–	–	·
O=C(Nc1nc2ccccc2[nH]1)C1CC(=O)N(c2ccc3c(c2)OCCO3)C1 (stereo not drawn)	–	8.28µM	28.2	–	–	–
O=C(/C=C/c1ccc(O)cc1)c1ccccc1	–	–	39	–	–	75
Cc1ccc(C2=NCCn3nc4cc(C(F)(F)F)ccc4c32)cc1	?	–	·	–	–	·
CCOC(=O)c1c(-c2ccc(C)o2)csc1NC(=O)CSc1nnc(C)s1	12µM	–	–	–	–	–
Cc1ccc(/C=N/NC(=O)c2nnn(-c3nonc3N)c2-c2ccc3c(c2)OCO3)s1	0.26µM	?	–	–	–	–
Cn1c(=O)c2c(nc(NCCO)n2CCc2ccccc2)n(C)c1=O	–	10µM	–	–	–	–
COc1ccc(Oc2c(Cl)cnn(-c3ccc(C)cc3)c2=O)cc1	–	–	14	–	–	–
O=C(N/N=C/c1cc([N+](=O)[O-])ccc1O)Nc1ccccc1	?	–	–	–	–	–
Cn1nc(-c2ccccc2)c2ncc(C(F)(F)F)cc21	–	–	–	–	–	–
SMILES	Pf growth 48h	Pf growth 96h	CHX counter	AMA1 RON2 block	SARS PLpro yeast	Shiga toxin inh
C/C(=N\N=C\c1ccccc1F)c1nnn(-c2nonc2N)c1C	–	–	16	–	–	80
COc1ccc(S(=O)(=O)N(C)C)cc1NC(=O)COC(=O)Cn1cnc2ccccc2c1=O	–	–	·	–	–	·
O=c1nc2ccccn2c2ccc(S(=O)(=O)N3CCCCC3)cc12	5.9µM	6.6µM	–	–	–	–
COc1ccc(/C=N/NC(=O)c2[nH]c3ccc(Cl)cc3c2-c2ccccc2)c(C(=O)O)c1OC	·	–	–	–	–	–
COc1ccc(C2=NOC(C)(c3nnc(-c4ccncc4)o3)C2)cc1 (stereo not drawn)	·	·	·	–	·	·
O=S(=O)(NCc1ccc(F)cc1)c1ccc(-n2cnnn2)cc1	–	–	–	–	–	–
CS(=O)(=O)n1nc(OC(=O)c2cccc3ccccc23)cc1N	–	5.2µM	63	–	–	72
CCOc1ccc(NC(=S)c2ccncc2)cc1	–	9.3µM	–	–	–	–
CC(C)CNC(=O)c1c(N)n(Cc2ccco2)c2nc3ccccc3nc12	?	·	–	–	–	–
CCCCCC(=O)N/N=C(\C)c1ccc(Cl)cc1	–	–	–	–	–	–
CN1CCN(C(=O)c2ccc3c(c2)N(Cc2ccc(F)cc2)C(=O)c2ccccc2S3=O)CC1 (stereo not drawn)	?	–	–	–	–	–
CCOC(=O)C(C)c1c(C(=O)c2ccc(C)nc2)c2ccccc2n1C (stereo not drawn)	3.7µM	4.65µM	–	·	–	–
CCOC(=O)Cc1cnc(NC(=O)CSc2nc(N)cc(=O)[nH]2)s1	–	?	–	–	–	–
COc1ccc(C(=O)/C=C/c2ccc(OC)c(Cn3nnc4ccccc43)c2)cc1	?	0.1µM	–	–	–	–
COc1cccc(C(=O)Nc2cc3c(cc2N2CCCC2)n(C)c(=O)n3C)c1	–	12µM	–	–	–	–
Cc1ccc(NC(=O)CSc2ccc(Br)cc2)cc1S(=O)(=O)N1CCOCC1	?	–	·	–	·	·
COc1ccc(NC(=S)N(CCN(C)C)C(C)c2ccco2)cc1Cl (stereo not drawn)	–	10µM	–	–	–	–
O=C(Cc1ccc(-c2ccccc2)cc1)NC1CCCC1	–	–	–	–	–	–
CCOC(=O)C1(CC)Oc2ccccc2C(c2ccc(OC)cc2)=C1C(=O)OC (stereo not drawn)	·	·	–	–	–	–
Nc1n[nH]c(N)c1N=Nc1ccc(F)cc1	–	–	33	–	–	–
Cc1ccc(C)c(OCCC(=O)N2CCN(S(=O)(=O)c3ccc([N+](=O)[O-])cc3)CC2)c1	?	?	·	–	–[6.58 µM]	·
O=C(COC(=O)c1ccc([N+](=O)[O-])s1)Nc1ccccc1	–	–	–	–	–	–
COC(=O)C1=C(c2cccc(OCc3ccccc3)c2)C[C@@H]2CC[C@H]1N2C(=O)NCc1cccc(C(F)(F)F)c1	13.1µM	?	·	–	–	·
Cc1ccc2ccc3ccc(C)nc3c2n1	0.233µM	–	–	–	–	–
COc1ccc(C(=O)CCNc2cccc(Cl)c2)cc1	–	?	–	–	–	–
SMILES	Pf growth 48h	Pf growth 96h	CHX counter	AMA1 RON2 block	SARS PLpro yeast	Shiga toxin inh
COCc1cc(Sc2ccc(Cl)cc2)nc(C)n1	–	–	–	–	–	–
O=C(Cn1ncc2c3ccccc3n(Cc3ccc(F)cc3)c2c1=O)N1CCN(c2ncccn2)CC1	9.3µM	–	–	–	–	–
C1=C(CCNc2ncnc3nc[nH]c23)CCCC1	?	?	37	–	–	38
CCCCNC(=O)c1cc2ccccc2s1	–	–	38	–	–	71
O=C(Nc1ccc(C(=O)Oc2ccccc2)c(O)c1)c1ccccc1	?	–	28	–	–	82
O=C1C=C(O)c2[nH]c(=O)ccc2C1=O	·	·	·	–	·	·
O=C(NC(Cc1ccccc1)C(=O)O)/C(=C/c1ccc(F)cc1)NC(=O)c1ccccc1 (stereo not drawn)	–	–	–	–	–	–
CN(C)CCCN(C(=O)CCc1ccccc1)c1nc2ccc(F)cc2s1	?	?	–	–	–	–
